ALOX12 inh: ALOX12 (human) lipoxygenase inhibition. P18054. purified 12hLO, xylenol orange hydroperoxide absorbance. Potency, µM (top dose mostly 108 µM), hits mostly inhibitors. 580,000 compounds, 1.1% hits. AID 1671190
Target sequence (P18054 whole entry, looked up): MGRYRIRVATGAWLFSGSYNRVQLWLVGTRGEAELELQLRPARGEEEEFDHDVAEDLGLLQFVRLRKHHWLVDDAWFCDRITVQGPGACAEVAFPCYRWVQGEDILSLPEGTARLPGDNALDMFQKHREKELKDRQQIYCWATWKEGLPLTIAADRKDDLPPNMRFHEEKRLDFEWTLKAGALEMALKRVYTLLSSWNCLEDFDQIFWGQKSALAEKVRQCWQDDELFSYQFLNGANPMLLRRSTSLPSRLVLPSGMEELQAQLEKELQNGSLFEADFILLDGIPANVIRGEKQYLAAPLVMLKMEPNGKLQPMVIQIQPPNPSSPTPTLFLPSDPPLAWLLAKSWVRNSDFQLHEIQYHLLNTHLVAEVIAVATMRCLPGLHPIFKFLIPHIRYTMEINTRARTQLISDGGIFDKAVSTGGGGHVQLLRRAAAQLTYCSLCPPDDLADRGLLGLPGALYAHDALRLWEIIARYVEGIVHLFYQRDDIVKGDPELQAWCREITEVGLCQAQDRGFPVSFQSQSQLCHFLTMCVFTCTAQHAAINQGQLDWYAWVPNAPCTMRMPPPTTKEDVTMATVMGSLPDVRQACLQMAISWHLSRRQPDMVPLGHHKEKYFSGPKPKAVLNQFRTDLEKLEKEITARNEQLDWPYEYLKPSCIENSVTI
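Hydroperoxide product was detected by ferrous iron/xylenol orange as the 573 to 405 nm absorbance ratio. Arachidonic acid at 40 uM (final) was turned over for 30 min at room temperature by 150 nM human 12hLO, pH 7.0 Hepes buffer, after 15 min compound preincubation.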
IL-1B inflam inh: blocks inflammasome-driven IL-1 beta release; 360,000 compounds, 4.7% hits; activity change, % at 57.5 µM; THP-1 LPS/ATP IL-1B secretion, AlphaLISA, 16 h; hits give low values; in the data active = activity change below about -50%; inconclusive = mostly about -30% to -49%
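Secreted IL-1B measured by AlphaLISA bead assay after 16 h compound exposure of THP-1 cells; compounds (final up to 57.5 uM) added 1 h before LPS (250 ng/mL) and ATP (1.25 mM) stimulation; lower signal means less secretion.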
DT40 TDP1 no CPT: qHTS for Inhibitors of human tyrosyl-DNA phosphodiesterase 1 (TDP1): qHTS in cells in absence of CPT; DT40 Tdp1-/- hTDP1 cells, no CPT, ATP luminescence, 48 h; Potency, µM (highest dose often 46.2 µM), usual class: inhibitors; 420,000 compounds, 15% hits; also: nearly all actives have a fitted effect of over 55% in size
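Growth kinetics read by CellTiter-Glo luminescence after ≥48 hr at 37 °C. Cells: DT40 Tdp1-/- stably carrying human TDP1, 400 per well, compound exposure in the absence of CPT (DMSO vehicle).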
HT1080 IDH1KD tx: kills HT-1080 cells with IDH1 knockdown | HT-1080 IDH1 knockdown viability, ATP luminescence, 48 h | Potency, µM (top dose mostly 46.1 µM), actives largely listed as cytotoxic | 360,000 compounds, 2% hits
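Viability of IDH1-knockdown HT-1080 fibrosarcoma cells was assessed by CellTiter-Glo after 48 h at 37 °C with titrated compound; concentration-effect curves were classified by fit quality and response size.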
HT1080NT lethal: kills 2HG-producing HT-1080-NT fibrosarcoma cells; HT-1080-NT fibrosarcoma viability, CellTiter-Glo ATP luminescence, 48 h; Potency, µM (titrated, usually from 46.1 µM), actives largely listed as cytotoxic; 360,000 compounds, 1.6% hits; AID 686970;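 also: NT is the 2HG producing partner of a matched IDH1 knockdown line; nearly all actives have a fitted effect of over 55% in size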
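HT-1080-NT fibrosarcoma cells (2HG-overproducing), 750 cells/well in RPMI with 5% FBS, dosed after 2 h and incubated 48 h at 37C. CellTiter-Glo luminescence normalized to DMSO and no-cell wells; concentration-response curves fitted and classed.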
TDP1 cell CPT: growth inhibition of DT40 Tdp1-/-;hTDP1 cells with camptothecin (screen for TDP1 inhibitors). chicken DT40 Tdp1-/-;hTDP1 cells + 20 nM CPT, ATP luminescence, 48 h. Potency, µM (top dose mostly 46.2 µM), usual class: inhibitors. 420,000 compounds, 12% hits. AID 686979; also: nearly all actives have a fitted effect of over 55% in size
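Chicken DT40 Tdp1-/- cells complemented with human TDP1, 400 cells/well, exposed to compounds plus 20 nM camptothecin for at least 48 h at 37 C; viability read as ATP content by CellTiter-Glo luminescence.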
A number is an active result; - = inactive; ? = inconclusive; . = no result shown; ! = not confirmed by another sample. This excerpt belongs to a sample that is enriched for hits. Unless noted, calls follow the shape of the dose curve; as a rule, active = well fitted curve in the direction sought with a large enough effect; inconclusive = small, poorly fitted or top-dose-only effect, or another doubt; inactive = no such curve, though single readings can be large; an effect the other way counts as inactive or inconclusive.

SMILES | ALOX12 inh | IL-1B inflam inh | DT40 TDP1 no CPT | HT1080 IDH1KD tx | HT1080NT lethal | TDP1 cell CPT
CC(Oc1ccc(F)cc1)c1ccnc2nc(/N=C/N(C)C)nn12 (stereo not drawn) | - | - | - | - | - | -
O=C(Cc1cccc(C(F)(F)F)c1)NCc1cccc(Cl)c1 | ? | - | ? | - | - | -
Cc1oc(-c2ccccc2)nc1COc1cc(Cl)ccc1Cl | - | . | . | . | . | .
C/C(=N/NC(=O)CNC(=O)c1ccccn1)c1ccccc1 | - | - | - | - | - | -
CN(C)CCCOc1ccc(-c2cc3nc(NCc4cccnc4)n(C)c(=O)c3s2)cn1 | - | - | 18µM | - | ? | ?
O=C(COC(=O)c1cc(S(=O)(=O)N2CCOCC2)c(Cl)cc1Cl)c1ccc[nH]1 | - | -99 | - | - | - | -
CCC1CN(C(=O)N2CCC(C(=O)NCc3cc(OC)ccc3OC)CC2)c2ccccc2O1 (stereo not drawn) | - | . | 18µM | . | . | 18µM
COC(=O)c1ccc(C(NC(=O)OCc2ccccc2)/C(F)=C/[C@@H](C)C(=O)NCc2ccc(OC)c(OC)c2)cc1 (stereo partly drawn) | - | - | ? | ? | ? | 23µM
CCc1cccc(OCCCCN(CC)CC)c1 | 1.1µM | - | - | - | - | -
CC[C@]12c3[nH]c4cc(-c5ccco5)ccc4c3CCN1C(=O)[C@@H](CC(=O)NCc1cccc(C(F)(F)F)c1)C[C@@H]2C(=O)N1CCN(C(=O)C2CC2)CC1 | - | - | ? | ? | - | 16µM
COc1cc(CNC(C)Cn2nc(C)cc2C)ccc1OCCN1CCCC1 (stereo not drawn) | - | . | . | . | . | .
Cc1cc(Cl)ccc1OCC(=O)NCc1ccncc1 | - | - | ? | - | - | ?
CCn1ccnc1CN(C)Cc1nc(Cc2cccc(C(F)(F)F)c2)no1 | - | - | - | - | - | -
O=C1CCCc2ccccc2N1Cc1ccccc1 | - | - | 12µM | - | - | 13µM
CNc1nc(OC)nc(N(C#N)CN2C(=O)c3ccccc3S2(=O)=O)n1 | - | -82 | 16µM | ? | - | 15µM
O=C(CCc1c(-c2ccc(F)cc2)[nH]c2ccc(F)cc12)N1CCC1 | - | . | . | . | . | .
CCCCCCn1c(C(C)O)nc2ccccc21 (stereo not drawn) | - | - | ? | - | - | ?
O=C(NCc1ccc(F)cc1)C1CCN(c2cnccn2)CC1 | - | - | ? | - | - | 18µM
Cc1cc(=O)oc2c3c(cc(OCC(=O)NCc4ccncc4)c12)OC(C)(C)CC3 | - | - | 23µM | - | - | ?
COc1ccc(C(=O)NC2(C(F)(F)F)NC(=O)N(c3ccccc3)C2=O)cc1OC (stereo not drawn) | - | . | . | . | . | .
O=C(O)c1ccc(OCc2nnnn2-c2ccccc2)cc1 | - | . | . | . | . | .
CCOc1ccc(NS(=O)(=O)c2ccc3[nH]cc(C(=O)NCc4ccco4)c(=O)c3c2)cc1 | ? | . | - | . | . | -
CC[C@]12c3[nH]c4cc(CCC(=O)N(C)C)ccc4c3CCN1C(=O)[C@@H](CC(=O)NCc1cccc(C(F)(F)F)c1)C[C@@H]2C(=O)N1CCN(C(=O)c2ccco2)CC1 | - | - | ? | - | - | 21µM
CC(C)c1nnc(NC(=O)CC[C@H]2NC(=O)c3ccccc3NC2=O)s1 | - | . | . | . | . | .
COc1ccccc1-c1cccc([C@@H]2C[C@H]3[C@H](CON3C)CN2S(=O)(=O)c2ccccc2C)c1 | - | - | 21µM | - | - | 15µM
SMILES | ALOX12 inh | IL-1B inflam inh | DT40 TDP1 no CPT | HT1080 IDH1KD tx | HT1080NT lethal | TDP1 cell CPT
c1ccc2c(-c3ccc4nncn4c3)cncc2c1 | - | - | ? | - | - | ?
NC(N)=NC(N)=Nc1ccc(F)cc1 | - | . | . | . | . | .
COc1ccc(OC)c(-c2csc(NC(=O)Cc3cccs3)n2)c1 | - | - | ? | - | - | -
O=C(C[n+]1cc(-c2ccccc2)n2c1CCC2)Nc1nc(-c2ccc(F)cc2)cs1 | ? | - | 16µM | - | - | ?
Cc1cccc(NC(=O)c2cc(-c3ccc(C)o3)nc3ccccc23)c1 | 10µM | . | . | . | . | .
O=[N+]([O-])c1cccc(-c2cc3cccc[n+]3cc2-c2cccc([N+](=O)[O-])c2)c1 | - | - | - | - | - | -
O=C(CS(=O)(=O)c1nc(-c2ccc(Cl)cc2)cn1-c1ccccc1)Nc1ccc(F)cc1F | ? | . | ? | . | . | 18µM
COc1ccc(-c2nc(C#N)c(NCc3ccc4c(c3)OCO4)o2)cc1 | - | . | . | . | . | .
CCc1nn(-c2ccccc2)c2c1CN(C(=O)NCC(=O)OC)C(c1ccc(F)cc1)c1cccn1-2 (stereo not drawn) | - | . | . | . | . | .
COC(=O)c1ccccc1NC(=S)NC(=O)c1ccc2ccccc2c1 | ? | - | ? | - | - | ?
CCOc1ccc2oc(=O)cc(CN3CCN(C(=O)c4cccc(F)c4)CC3)c2c1 | - | . | ? | . | . | ?
CCC(=O)NC(C)c1cc(Cl)c2ccccc2c1O (stereo not drawn) | - | . | . | . | . | .
NNC(=O)Cn1c(-c2nonc2N)nc2ccccc21 | - | - | - | - | - | -
CCCC/C(C)=N/NC(=S)Nc1ccccc1 | 6.3µM | . | . | . | . | .
C(=N\Nc1cccc2cccnc12)/c1c[nH]c2ccccc12 | 32µM | . | . | . | . | .
CN(c1ccc(OCC(=O)OCC(=O)Nc2ccccc2)cc1)S(=O)(=O)c1ccc(F)cc1 | - | - | - | - | - | -
Nc1nnnn1/N=C/c1cccc(OCc2ccccc2Cl)c1 | - | - | ? | - | - | 25.9µM
O=C(COc1ccccc1)N1CCN(c2ccccc2)CC1 | - | - | - | - | - | -
CCCN(CC(=O)Nc1ccccc1C)C(=O)c1cc2ccccc2oc1=O | 12.6µM! | - | - | - | - | -
CCCCC(=O)N1CCc2cc(OC)c(OC)cc2C1COc1ccc(OC)cc1 (stereo not drawn) | - | . | 20.6µM | . | . | 16.4µM
COc1ccc(Br)cc1CN(C)CC(=O)NCc1ccc(F)cc1 | ? | ? | 18µM | - | - | ?
C[C@@H]1COC(=O)[C@H](NC(=O)OCC2c3ccccc3-c3ccccc32)C/C=C\C[C@@H](CC(=O)N(CCO)Cc2ccccc2)C(=O)N1 | . | - | 14.6µM | - | - | 9.2µM
O=C(O)C1CCN(C(=O)c2ccccc2Cl)CC1 | - | - | - | - | - | -
Cc1ccc(-n2c(C)cc(C3N=C(N)Nc4nc5ccccc5n43)c2C)c(C)c1 (stereo not drawn) | ? | ? | 23µM | 20µM | ? | 21µM
N#CCCN1CCN(C(=S)c2ccc(-c3ccc(Cl)cc3)o2)CC1 | . | - | ? | - | - | ?
NCCNC(=O)Cn1c(=O)c2c3c(sc2n(Cc2ccccc2)c1=O)CCCC3 | - | -78 | 23µM | ? | ? | 21µM
COc1cc(Cl)c(C)cc1NC(=O)CSCC#N | - | - | - | - | 10µM | -
COC(=O)c1ncoc1-c1ccccc1C(=O)N1CCN(c2ccccc2)CC1 | - | . | . | . | . | .
Nc1nonc1-c1nc2ccccc2n1CC(=O)Nc1ccc(F)cc1 | - | . | 9.2µM | . | . | 14.6µM
